Here are results for 29 compounds from ChEMBL document CHEMBL3988442, “University of Dundee, Small-Polar-MMV Screening Library” (2021).

Screen size: about 48,000 compounds; about 13,000 (27%) showed an effect of 50% or more. Some of the results follow.

The subject of the test is Wolbachia pipientis. The experiment in a line: Anti-Wolbachia Cell-Based Screen. It counts as functional. Set-up: scale not given: in the data most compounds retested in dose-response had high values. Particulars: 5 µM.
Take `Cn1c(CN2CCOC(c3nc(C(C)(C)C)n[nH]3)C2)nnc1C1CC1` (centres undefined): the “Percent Effect” value is recorded as 2.258%.

As for `Cc1cc(C(C)(O)CNC(=O)c2ccc(Br)o2)c(C)o1` (centres undefined), the “Percent Effect” value is -12.89%. In the case of `O=C(c1ccccn1)N1C[C@@H]2CC[C@H](C1)N(C(=O)CCN1CCCC1)C2` it was -10.03%. As for `COc1cccc(NC(C(N)=O)c2ccc(Br)cc2)c1` (centres undefined), the “Percent Effect” value was 1.947%. Turning to `COCC1CC2(CCN(Cc3ccc(C)o3)CC2)CN1C(C)C.O=C(O)C(F)(F)F.O=C(O)C(F)(F)F` (centres undefined), the “Percent Effect” value is reported as 100.3%.

Turning to `CC(SCc1ccc(Br)c2cccnc12)C(N)=O` (centres undefined), the “Percent Effect” value is recorded as -7.187%. For the compound `COC(=O)c1cccc(C(=O)N2CCCC(n3cncn3)C2)c1` (centres undefined), the “Percent Effect” value is reported as 108.5%. In the case of `CS(=O)(=O)N1CCCC(c2cncc(Nc3ccccn3)n2)C1` (centres undefined) it was 103.2%. As for `N#Cc1cc(NS(=O)(=O)c2cc(C(=O)O)cc(Cl)c2Cl)ccc1F`, the figure is 118.7%; as for `COc1ccccc1OCC(=O)NS(=O)(=O)c1cc(F)ccc1F`, -8.021%; as for `CN1C[C@@H](C(=O)N(C)C)[C@@]2(CCc3ccccc3C(=O)N2)C1.Cl`, 136.2%. In the case of `CC(C)(C)C(O)CN1CCN(Cc2nccn2CC(F)(F)F)CC1` (centres undefined) it was -1.053%; in that of `Cc1oncc1C(=O)N1CC[C@H]2[C@H](CO[C@@H]2CNS(C)(=O)=O)C1`, -5.011%; in that of `COCc1nc(Cn2ncn3cccc3c2=O)no1`, 10.93%. In the case of `COCCC(=O)N1CCC2(CC1)CC(c1ccccc1)CN(C1CC1)C2` (centres undefined), the “Percent Effect” value turned out to be -1.605%. In the case of `COCCO[C@H]1CCN(Cc2ccsc2)[C@H]1Cc1cccnc1.O=C(O)C(F)(F)F.O=C(O)C(F)(F)F` it was 103.2%. As for `COC(=O)N1CCN(Cc2ccccc2C(C)(C)C#N)CC1`, the figure is -9.14%; as for `Cc1ccccc1CN1CCC[C@H]1c1nc(-c2cncnc2N)no1`, -17.12%. In the case of `CC(C)Oc1cc(N2C[C@@H](C)O[C@@H](C)C2)nc(N)n1` it was -18.9%; in that of `Cc1cccc(NC(=O)N2Cc3c(CN(C)C)nn(C)c3C2)c1`, -10.1%; in that of `Cc1ccc(CC(=O)NC(C)C(=O)N2CCS(=O)(=O)CC2)cc1` (centres undefined), -13.94%. As for `Cc1c(CNCc2nn(-c3ccccc3)c3c2CCC3)cc(C#N)n1C`, the “Percent Effect” value was -12.67%. In the case of `O=C1CCCN1CCCC(=O)N1CCCC(Cc2cccnc2)C1` (centres undefined) it was 77.87%. As for `O=C([C@H]1CCCO1)N1CC[C@@H](O)[C@@H]1Cc1ccccc1`, the figure is 97.77%; as for `COCC(=O)N1CCC[C@]2(C(=O)N(C)C)CN(c3ccccn3)C[C@@H]2C1.O=C(O)C(F)(F)F`, -6.724%; as for `CCn1c(Cn2cccn2)nnc1C1CCN(Cc2ccc(C)o2)CC1`, 4.312%. On to `Cc1noc(C)c1CCC(=O)N1CCN(CCn2cccn2)CC1`, for which the “Percent Effect” value worked out at -16.11%. Regarding `CN(C)[C@H]1CN(C(=O)c2ccc3sc4c(c3c2)CCNC4=O)C[C@@H]1O`, the “Percent Effect” value is listed as 13.68%. In the case of `CCN(CC)Cc1ccc(C(=O)NC2CCc3cc(Cl)ccc32)o1` (centres undefined) it was 1.872%.
